Assay results taken from the supplement of paper PMC11732987, “Enantioselective OTUD7B fragment discovery through chemoproteomics screening and high-throughput optimisation” (Communications Chemistry, 2025).
Unmarked numbers belong to inactive results.

Key:
Assay in all cases: log2 ratio of Biotin-Ahx-Ub-VS probe labelling (fragment/DMSO); higher = less target engagement (more negative = stronger competition), active = hit call of the paper (q ≤ 0.05, log2 ratio ≤ -1)
Details in all cases: compound concentration: 200 uM; treatment time: 3 h
[1] = target: T1, OTUD6B (UniProt Q8N6M0)
T1 sequence (whole entry): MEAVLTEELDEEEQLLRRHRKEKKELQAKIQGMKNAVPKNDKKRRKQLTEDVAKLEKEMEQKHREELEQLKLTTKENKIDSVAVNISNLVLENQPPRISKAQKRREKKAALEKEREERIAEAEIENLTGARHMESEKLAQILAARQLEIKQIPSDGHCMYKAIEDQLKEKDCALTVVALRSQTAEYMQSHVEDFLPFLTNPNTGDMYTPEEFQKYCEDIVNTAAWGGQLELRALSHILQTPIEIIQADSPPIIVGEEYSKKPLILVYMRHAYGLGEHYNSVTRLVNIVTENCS
How it was run: (§1)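 Labelling with Biotin-Ahx-Ub-VS (0.5 µM final, 1 h) followed a 3 h triplicate treatment of HEK293T lysate (495 µg per sample, Tris/CHAPS/IGEPAL buffer with protease inhibitors) with fragment at 200 µM or vehicle. Labelled DUBs were NeutrAvidin-enriched, digested with LysC and trypsin, and run by diaPASEF LC-MS/MS. The values, average log2 fragment/vehicle ratios by unpaired t-test, come from global-median-normalised Spectronaut label-free quantities. Proteins with ≥2 unique peptides were used.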

[2] = target: T2, OTUD7B (UniProt Q6GQQ9)
T2 sequence (whole entry): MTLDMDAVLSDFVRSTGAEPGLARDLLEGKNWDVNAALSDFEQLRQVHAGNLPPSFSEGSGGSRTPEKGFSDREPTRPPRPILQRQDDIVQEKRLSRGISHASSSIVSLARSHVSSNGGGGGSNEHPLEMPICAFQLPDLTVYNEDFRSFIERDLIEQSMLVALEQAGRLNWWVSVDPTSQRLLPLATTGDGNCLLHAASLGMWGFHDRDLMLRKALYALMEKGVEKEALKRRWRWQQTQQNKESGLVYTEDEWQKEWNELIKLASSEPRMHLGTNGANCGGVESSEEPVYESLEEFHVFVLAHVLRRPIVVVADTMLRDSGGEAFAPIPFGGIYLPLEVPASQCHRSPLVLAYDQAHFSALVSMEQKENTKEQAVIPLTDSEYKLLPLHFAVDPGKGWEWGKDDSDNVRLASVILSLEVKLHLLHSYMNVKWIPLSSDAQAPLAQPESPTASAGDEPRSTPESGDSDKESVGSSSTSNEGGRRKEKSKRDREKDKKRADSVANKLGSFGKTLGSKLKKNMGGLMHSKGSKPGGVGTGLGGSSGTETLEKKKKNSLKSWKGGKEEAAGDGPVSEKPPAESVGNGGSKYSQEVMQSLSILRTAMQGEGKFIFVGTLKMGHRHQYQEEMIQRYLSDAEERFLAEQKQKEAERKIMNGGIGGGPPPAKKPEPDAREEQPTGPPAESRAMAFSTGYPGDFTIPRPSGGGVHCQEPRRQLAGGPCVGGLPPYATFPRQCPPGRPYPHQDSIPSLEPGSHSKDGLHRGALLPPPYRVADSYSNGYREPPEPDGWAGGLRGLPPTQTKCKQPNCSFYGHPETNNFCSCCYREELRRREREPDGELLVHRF
How it was run: as §1

[3] = target: PRPF8 (UniProt Q6P2Q9)
How it was run: as §1

[4] = target: T3, PSMD7 (UniProt P51665)
T3 sequence (whole entry): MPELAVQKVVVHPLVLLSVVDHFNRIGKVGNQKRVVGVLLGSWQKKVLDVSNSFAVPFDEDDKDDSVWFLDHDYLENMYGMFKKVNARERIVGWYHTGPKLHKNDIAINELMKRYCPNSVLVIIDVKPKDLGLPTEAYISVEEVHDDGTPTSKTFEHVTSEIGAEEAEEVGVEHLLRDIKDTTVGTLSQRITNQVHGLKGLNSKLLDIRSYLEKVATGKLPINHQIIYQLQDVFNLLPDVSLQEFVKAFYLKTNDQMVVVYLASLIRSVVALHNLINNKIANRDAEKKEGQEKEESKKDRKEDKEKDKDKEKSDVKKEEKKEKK
How it was run: as §1

[5] = target: UCHL1 (UniProt P09936)
Chain of UCHL1 (P09936 whole entry, looked up): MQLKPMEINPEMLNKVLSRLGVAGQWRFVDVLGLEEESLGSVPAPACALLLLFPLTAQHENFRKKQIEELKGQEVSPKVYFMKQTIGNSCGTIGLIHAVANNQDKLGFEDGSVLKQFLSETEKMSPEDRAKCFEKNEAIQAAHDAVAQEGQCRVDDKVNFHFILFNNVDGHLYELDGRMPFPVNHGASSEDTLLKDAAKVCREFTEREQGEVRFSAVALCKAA
How it was run: as §1

[6] = target: T4, UCHL3 (UniProt P15374)
T4 sequence (whole entry): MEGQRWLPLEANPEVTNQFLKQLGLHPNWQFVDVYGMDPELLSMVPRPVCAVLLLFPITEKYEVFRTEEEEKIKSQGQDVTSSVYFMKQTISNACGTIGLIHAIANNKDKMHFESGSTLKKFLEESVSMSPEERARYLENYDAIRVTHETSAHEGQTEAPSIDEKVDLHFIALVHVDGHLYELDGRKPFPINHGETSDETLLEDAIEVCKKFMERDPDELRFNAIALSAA
How it was run: as §1

[7] = target: T5, UCHL5 (UniProt Q9Y5K5)
T5 sequence (whole entry): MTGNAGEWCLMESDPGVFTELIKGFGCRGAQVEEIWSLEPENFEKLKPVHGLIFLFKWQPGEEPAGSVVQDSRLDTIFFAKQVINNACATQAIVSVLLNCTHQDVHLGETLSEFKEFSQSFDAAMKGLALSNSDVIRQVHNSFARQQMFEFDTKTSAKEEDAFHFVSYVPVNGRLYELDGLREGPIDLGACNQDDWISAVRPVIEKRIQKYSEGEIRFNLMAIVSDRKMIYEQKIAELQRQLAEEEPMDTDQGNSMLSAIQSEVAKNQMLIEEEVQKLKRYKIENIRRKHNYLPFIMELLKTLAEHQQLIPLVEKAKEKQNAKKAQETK
How it was run: as §1

[8] = target: USP10 (UniProt Q14694)
Chain of USP10 (Q14694 whole entry): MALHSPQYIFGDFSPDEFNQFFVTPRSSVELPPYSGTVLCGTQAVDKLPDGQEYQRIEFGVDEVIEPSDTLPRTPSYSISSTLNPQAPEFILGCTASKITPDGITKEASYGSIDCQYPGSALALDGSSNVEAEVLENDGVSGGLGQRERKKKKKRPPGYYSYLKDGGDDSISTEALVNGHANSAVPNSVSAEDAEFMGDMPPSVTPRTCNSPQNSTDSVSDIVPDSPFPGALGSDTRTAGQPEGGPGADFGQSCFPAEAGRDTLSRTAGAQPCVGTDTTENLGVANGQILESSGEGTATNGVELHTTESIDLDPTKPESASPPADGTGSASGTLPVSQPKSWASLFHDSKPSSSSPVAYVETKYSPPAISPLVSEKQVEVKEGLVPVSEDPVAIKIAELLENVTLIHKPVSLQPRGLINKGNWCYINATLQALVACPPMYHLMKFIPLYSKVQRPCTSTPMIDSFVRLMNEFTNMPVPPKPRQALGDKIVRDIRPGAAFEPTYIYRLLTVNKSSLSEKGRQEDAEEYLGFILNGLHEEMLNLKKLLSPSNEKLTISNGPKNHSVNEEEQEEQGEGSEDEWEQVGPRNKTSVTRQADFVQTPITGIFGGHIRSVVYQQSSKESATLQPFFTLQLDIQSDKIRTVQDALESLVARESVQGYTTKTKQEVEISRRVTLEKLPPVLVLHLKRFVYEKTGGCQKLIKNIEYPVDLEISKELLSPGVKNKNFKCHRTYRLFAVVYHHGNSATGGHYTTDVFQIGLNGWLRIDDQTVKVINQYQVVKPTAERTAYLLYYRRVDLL
How it was run: as §1

[9] = target: T6, USP15 (UniProt Q9Y4E8)
T6 sequence (whole entry): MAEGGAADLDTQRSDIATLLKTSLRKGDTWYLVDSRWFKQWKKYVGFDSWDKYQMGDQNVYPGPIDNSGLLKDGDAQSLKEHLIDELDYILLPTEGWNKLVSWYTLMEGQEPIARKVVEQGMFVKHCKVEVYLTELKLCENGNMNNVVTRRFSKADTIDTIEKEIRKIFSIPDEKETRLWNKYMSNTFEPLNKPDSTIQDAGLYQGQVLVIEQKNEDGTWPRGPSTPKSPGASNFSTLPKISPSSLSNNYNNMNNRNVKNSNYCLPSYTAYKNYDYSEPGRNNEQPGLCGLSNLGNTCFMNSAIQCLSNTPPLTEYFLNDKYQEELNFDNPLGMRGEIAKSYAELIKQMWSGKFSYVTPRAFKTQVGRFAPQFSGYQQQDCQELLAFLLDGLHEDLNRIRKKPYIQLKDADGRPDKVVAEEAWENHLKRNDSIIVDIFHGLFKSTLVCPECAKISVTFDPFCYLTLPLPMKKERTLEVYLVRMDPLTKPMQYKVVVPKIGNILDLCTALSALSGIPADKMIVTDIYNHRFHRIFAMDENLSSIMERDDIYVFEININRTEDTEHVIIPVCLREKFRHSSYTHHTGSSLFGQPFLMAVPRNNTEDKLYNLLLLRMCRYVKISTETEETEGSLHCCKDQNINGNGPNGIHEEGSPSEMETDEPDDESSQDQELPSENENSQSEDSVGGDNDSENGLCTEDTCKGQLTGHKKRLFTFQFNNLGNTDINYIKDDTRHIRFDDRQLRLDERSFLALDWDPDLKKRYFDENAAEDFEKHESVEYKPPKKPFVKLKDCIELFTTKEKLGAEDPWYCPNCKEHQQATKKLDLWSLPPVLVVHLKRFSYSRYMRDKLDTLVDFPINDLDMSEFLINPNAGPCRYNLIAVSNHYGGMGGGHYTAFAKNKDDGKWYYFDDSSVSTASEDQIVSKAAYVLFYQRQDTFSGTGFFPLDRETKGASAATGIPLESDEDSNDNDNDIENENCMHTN
How it was run: as §1

C[C@H]1CN(C(=O)CCl)CCN1C(=O)c1cnn(C)c1.Cl
log2 ratio of Biotin-Ahx-Ub-VS probe labelling [1]: -0.288
log2 ratio of Biotin-Ahx-Ub-VS probe labelling [2]: -0.168
log2 ratio of Biotin-Ahx-Ub-VS probe labelling [3]: 0.144
log2 ratio of Biotin-Ahx-Ub-VS probe labelling [4]: -0.0809
log2 ratio of Biotin-Ahx-Ub-VS probe labelling [5]: -2.38 (active)
log2 ratio of Biotin-Ahx-Ub-VS probe labelling [6]: 0.376
log2 ratio of Biotin-Ahx-Ub-VS probe labelling [7]: -0.259
log2 ratio of Biotin-Ahx-Ub-VS probe labelling [8]: 0.0256
log2 ratio of Biotin-Ahx-Ub-VS probe labelling [9]: -0.149
